# Compound activity from PubChem.
# Mot1-301 SUMO: yeast Mot1-301 growth rescue at high temperature, primary screen, SUMOylation pathway inhibitor project, S. cerevisiae, ATP luminescence, 38.5C. growth rescue, % at 18.8 µM. AID 2716, 2010. S. cerevisiae Mot1-301 growth rescue; percent above DMSO median, 100 means doubled. hit rate 1% among 320,000;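 active = every valid replicate shows activation above 250% relative to neutral control wells; inactive = the rest, any valid replicate at or below 250%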;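 also: OY570 slx delta 5 strain wells were the positive control but not used for scaling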
# AI-2 QS mod: Vibrio harveyi AI-2 quorum sensing modulators, primary screen, JMH597 strain, luminescence/OD600 ratio | Vibrio harveyi JMH597 AI-2 luminescence/OD600 ratio, 9 h; active compounds read low; strain lacks LuxN and CqsS sensors; 0 = neutral-control median | activity change, % at 7.5 µM | hit rate 0.4% among 300,000; in the data active = activity change below about -75%, passing the limit was not always enough; inconclusive = no clear call, values can overlap the other calls;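 also: luminescence divided by OD600 gain over 9 h not by final OD600 alone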
# ARNT-TACC3 inh: disruptors of ARNT/TACC3 protein interaction, primary screen, biochemical, AlphaScreen, single concentration; hit rate 0.66% among 390,000; inhibition, % at 9.99 µM; Transforming acidic coiled-coil-containing protein 3 (Homo sapiens), Q9Y6A5; AlphaScreen His-ARNT PAS-B/GST-TACC3 binding, luminescence; TACC3 fragment carries E629A point mutation;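 active = mean inhibition of replicates at least 50% and at least half of replicates each reaching 50%; inconclusive = half or more replicates reach 50% but mean below 50%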;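 also: 0% = complete ARNT plus TACC3 wells and 100% = ARNT alone without TACC3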
# aDG glyco up: activators of alpha-DG glycosylation, primary screen, uHTS, Pro5-aDG cells, AlphaScreen. activation, % at 10 µM. AID 624168, 2012. alpha-DG glycosylation AlphaScreen (IIH6); 0% Pro5, 100% B10-LARGE cell signal. hit rate 0.22% among 360,000;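 active = activation of at least 8% versus controls, or a plate z-score of at least 8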;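 also: Pro5 are CHO cells carrying HIG-tagged alpha-DG that lacks glycosylation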
# Bfl-1 A1 inh: caspase 3/7 activation in MEF A1-2A-BIM cells, primary screen, A1 inhibitor project, cell-based, luminescence, HTS; hit rate 0.066% among 330,000; caspase activation, % (no concentration beside the values); AID 2462, 2010; Caspase-Glo 3/7 luminescence, 3 h; percent of clofoctol response, vehicle zero;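 active = over half of replicate activation scores above 10%, or exactly half above 10 with the replicate mean above 10; inconclusive = replicate mean below 10 yet half the replicates above 10; inactive = over half of replicates below 10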
# JMH597 growth: Vibrio harveyi growth inhibition, confirmation, counter-screen for AI-2 quorum sensing project, JMH597 strain, OD600 absorbance; hit rate 1% among 750; 9 h; lacks LuxN and CqsS sensors; growth inhibition, % at 7.5 µM; shares compounds with AI-2 QS mod;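 active = every replicate shows growth inhibition above 50%; inconclusive = at least half, but not all, replicates pass that cutoff; inactive = fewer than half of replicates pass it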
# BB721 lum counter: luminescence inhibition in constitutive-on V. harveyi, confirmation, counter-screen for LuxS inhibitor project, strain BB721, luminescence readout. inhibition, % at 7.5 µM. Vibrio harveyi BB721 luminescence, 9 h. shares compounds with AI-2 QS mod. hit rate 95% among 750;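 active = inhibition above about 80% in every replicate, not just on average, limit read from the data; inconclusive = at least half of replicates past the limit, but not all; inactive = fewer than half of replicates past the limit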
# BB721 growth: growth inhibition of V. harveyi BB721, confirmation, cytotoxicity control for AI-2 quorum sensing inhibitors, strain BB721, absorbance OD600. shares compounds with AI-2 QS mod. Vibrio harveyi BB721 growth, 9 h. growth inhibition, % at 7.5 µM. hit rate 3% among 750;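 active = every replicate shows growth inhibition above 50%; inconclusive = at least half but not all replicates above 50% inhibition; inactive = under half of replicates above 50% inhibition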
# JMH597 AI-2 mod: Vibrio harveyi AI-2 signaling luminescence modulation – JMH597 strain, confirmation; shares compounds with AI-2 QS mod; Vibrio harveyi JMH597 AI-2 quorum sensing luminescence, 9 h; luxN and CqsS knockout, AI-2 only; inhibition, % at 7.5 µM; hit rate 97% among 750; AID 2736, 2010;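 active = every replicate shows more than 75% inhibition of signal versus neutral control wells; inconclusive = half to three quarters of replicates exceed 75% inhibition; inactive = fewer than half of replicates exceed 75% inhibition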
# Active calls of the source: *; ? = inconclusive; nt = no result given. An excerpt weighted towards active compounds, which were near 1.8% of everything screened.
SMILES,Mot1-301 SUMO,AI-2 QS mod,ARNT-TACC3 inh,aDG glyco up,Bfl-1 A1 inh,JMH597 growth,BB721 lum counter,BB721 growth,JMH597 AI-2 mod
Cc1cc(NS(=O)(=O)c2ccc(C(C)C)cc2)no1,1,-86*,-3,0,-1,39,87*,3,100*
CCC(C(=O)NCc1ccco1)N(C(=O)CNS(=O)(=O)c1ccccc1)c1ccc(F)cc1 (stereo not given),146,31,28,0,2,nt,nt,nt,nt
O=C(CN1C(=O)c2ccccc2C1=O)Nc1ccc(S(=O)(=O)N2CCOCC2)cc1,-16,-97*,-9,0,0,5,99*,-9,100*
O=C(N/N=C/c1ccccc1C(=O)O)C(=O)N1CCCCC1,-13,11,2,0,0,nt,nt,nt,nt
C(=N\c1ncnc2sccc12)/NOCc1ccccc1,-15,-95*,-10,1,0,-11,98*,-24,98*
O=C(CCC(=O)N1CCOCC1)Nc1ccc(Cl)c(Cl)c1,-2,2,-4,0,0,nt,nt,nt,nt
O=C(CSCc1ccccc1)N/N=C/c1ccc(OCC(=O)N2CCCCC2)cc1,0,31,1,0,0,nt,nt,nt,nt
CN(C)S(=O)(=O)c1ccc(C(=O)OCCc2ccccc2)cc1,15,-92*,-2,0,0,3,96*,18,98*
O=C(O)c1ccc(N/N=C/C=C/c2ccccc2)cc1,-2,-84*,-3,0,-13,16,98*,63*,98*
CSc1cccc(NC(=O)CN2C(=O)c3ccccc3S2(=O)=O)c1,-10,-86*,-2,0,0,27,94*,5,96*
CC(NC(=S)Nc1cccc(C(F)(F)F)c1)C(C)(C)C (stereo not given),-11,8,-5,1,1,nt,nt,nt,nt
COc1cccc(CN(C)C(=O)c2cccc(S(=O)(=O)N3CCN(c4ccccc4)CC3)c2)c1OC,nt,nt,2,1,nt,nt,nt,nt,nt
C/C(=N\NC(=O)C1COc2ccccc2O1)c1ccc(C)o1 (stereo not given),11,21,20,1,0,nt,nt,nt,nt
COc1ccc(S(=O)(=O)Nc2ccc(Nc3ccccc3)cc2)cc1,32,-97*,nt,0,1,68*,100*,46,100*
COc1ccc(Oc2cn[nH]c2-c2ccc(O)cc2O)cc1,7,-90*,2,0,0,?,97*,?,98*
c1ccc(-c2ccncc2)nc1,-16,nt,0,0,1,nt,nt,nt,nt
CCOc1cc(C(c2c(C)[nH][nH]c2=O)c2c(C)[nH][nH]c2=O)cc(Cl)c1O,39,38,22,0,1,nt,nt,nt,nt
O=C(Cn1sc2ccccc2c1=O)Nc1ccccc1,nt,nt,nt,0,nt,nt,nt,nt,nt
C[C@@H]1CCCCO[C@@H](CN(C)S(=O)(=O)c2ccc(Cl)cc2)[C@H](C)CN([C@H](C)CO)C(=O)c2cc(NC(=O)Nc3ccc4c(c3)OCO4)ccc2O1,nt,nt,1,nt,nt,nt,nt,nt,nt
CC(C)c1ccc(NC(=O)C2CSC3(C)CCC(=O)N23)cc1 (stereo not given),-16,-91*,-5,0,1,3,93*,1,96*
C[C@@H]1CN([C@@H](C)CO)C(=O)c2cc(NS(=O)(=O)c3ccc(Cl)cc3)ccc2O[C@@H](C)CCCCO[C@@H]1CN(C)C(=O)NC1CCCCC1,nt,nt,-3,nt,nt,nt,nt,nt,nt
